Common to all, as to settings: primary human HUVEC with PBMC; actives raise or lower the signal
Read-out in assay [1]: Monocyte Chemoattractant Protein-1 (MCP1), CCL2 (gene 6347)
In words: BSK_LPS_MCP1: BioMAP Diversity Plus: LPS Assay for Monocyte Chemoattractant Protein-1 (MCP1) Biomarker Activity (AID 2283081).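 For AC50: secreted MCP-1 protein quantified by ELISA in culture supernatant.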 Put shortly:
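Human endothelial–PBMC co-cultures were dosed with chemical, then LPS-driven MCP-1 levels were quantified by ELISA at 24 h. Activity in either direction was fitted versus DMSO negative control.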

Assay [2] is described as follows: BSK_LPS_PGE2: BioMAP Diversity Plus: LPS Assay for Prostaglandin E2 (PGE2) Biomarker Activity (AID 2283082).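 For AC50: secreted prostaglandin E2 measured by ELISA in LPS-stimulated co-culture.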 Put shortly:
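PGE2 release measured by ELISA in an LPS-activated co-culture of human umbilical vein endothelial cells and peripheral blood mononuclear cells, read at 24 h post-dosing. DMSO served as baseline for bidirectional curve fitting.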

Read-out in assay [3]: Macrophage colony-stimulating factor (MCSF), CSF1 (gene 1435)
In words: BSK_LPS_MCSF: BioMAP Diversity Plus: LPS Assay for Macrophage colony-stimulating factor (MCSF) Biomarker Activity (AID 2283083). Put shortly: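 ELISA readout of M-CSF after 24 h compound exposure in a human endothelial/PBMC co-culture. Activity, in either direction, is fitted relative to DMSO vehicle.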

Read-out in assay [4]: Tissue Factor, F3 (gene 2152)
In words: BSK_LPS_TissueFactor: BioMAP Diversity Plus: LPS Assay for Tissue Factor Biomarker Activity (AID 2283084). Put shortly:
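ELISA signal for cell-surface Tissue Factor (CD142) was read 24 h after compound dosing of an LPS-stimulated human endothelial–PBMC primary co-culture. Gain or loss of signal was scored relative to DMSO.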

Read-out in assay [5]: Tumor necrosis factor (Homo sapiens) (UniProt P01375)
In words: BSK_LPS_TNFa: BioMAP Diversity Plus: LPS Assay for Tumour Necrosis Factor alpha (TNFa) Biomarker Activity (AID 2283085).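 For AC50: TNFa protein level quantified by ELISA in the co-culture.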 A digest of the protocol: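 TNFa was quantified by ELISA in LPS-activated co-cultures of human endothelial cells and PBMC, 24 h post-dosing. Both increases and decreases versus DMSO were fitted.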

Read-out in assay [6]: Vascular cell adhesion molecule 1 (VCAM1), VCAM1 (gene 7412)
In words: BSK_LPS_VCAM1: BioMAP Diversity Plus: LPS Assay for Vascular cell adhesion molecule 1 (VCAM1) Biomarker Activity (AID 2283086). Put shortly: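 VCAM-1 quantified by ELISA in an LPS-activated co-culture of human endothelial cells and peripheral blood mononuclear cells, read 24 h post-treatment. Fitted in both directions versus DMSO; parallel SRB staining flags overt cytotoxicity.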

Read-out in assay [7]: CD38, CD38 (gene 952)
In words: BSK_SAg_CD38: BioMAP Diversity Plus: SAg Assay for CD38 Biomarker Activity (AID 2283087). A digest of the protocol: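 CD38 quantified by ELISA (fluorescence) in a superantigen-activated endothelial cell–PBMC co-culture at 24 h post-dose. Activity fitted in both directions relative to DMSO; parallel SRB and Alamar Blue cytotoxicity read-outs.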

Read-out in assay [8]: CD40, CD40 (gene 958)
In words: BSK_SAg_CD40: BioMAP Diversity Plus: SAg Assay for CD40 Biomarker Activity (AID 2283088). A digest of the protocol: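 Compounds were dosed onto a human primary endothelial–PBMC co-culture, and after 24 h CD40 was quantified by ELISA using a fluorescence signal. Activity in either direction was fitted relative to DMSO.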

Read-out in assay [9]: CD69, CD69 (gene 969)
In words: BSK_SAg_CD69: BioMAP Diversity Plus: SAg Assay for CD69 Biomarker Activity (AID 2283089).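 For AC50: cell surface CD69 protein quantified by ELISA with fluorescence detection.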 A digest of the protocol:
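Endothelial/PBMC co-culture; chemical added; 24 h incubation; CD69 ELISA with fluorescence detection; bidirectional fit vs DMSO.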

Structures are written as SMILES. Activity calls are given as the source filed them. Rule for the calls: active = hit-call score of the fitted dose curve at least 0.9, where 1 is the maximum; inactive = score below 0.9.

Sequence of Tumor necrosis factor (Homo sapiens) (P01375 whole entry, looked up): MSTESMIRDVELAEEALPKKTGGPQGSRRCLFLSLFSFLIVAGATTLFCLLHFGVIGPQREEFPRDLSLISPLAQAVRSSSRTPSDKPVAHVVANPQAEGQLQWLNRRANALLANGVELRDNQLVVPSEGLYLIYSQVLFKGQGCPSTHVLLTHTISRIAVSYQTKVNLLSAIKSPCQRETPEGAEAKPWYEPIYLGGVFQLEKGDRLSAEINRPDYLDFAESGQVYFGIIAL

As a reminder, the AC50 is the midpoint of the concentration-response curve, whichever way the signal moves. Take `CCCCNC(=O)n1c(NC(=O)OC)nc2ccccc21`: the result in assay [1], in assay [2], in [3], in [4], in [5] and in [7] was inactive. The outcome in assay [8] and in assay [9] was inactive. In addition, the half-maximal activity concentration (AC50) in [6] is 22.6 µM (active).
For `C=CCC1=C(C)[C@@H](OC(=O)[C@@H]2[C@@H](C=C(C)C)C2(C)C)CC1=O`, the AC50 in [1] is 32.1 µM (active); in assay [2], 4.92 µM (active); in assay [3], 26.9 µM (active); in assay [5], 36.5 µM (active); in assay [6] it was 29.2 µM (active); in assay [7], 33.1 µM (active). The concentration at half-maximal activity (AC50) is 38.7 µM (active) in assay [8] and 36.5 µM (active) in assay [9]. In addition, the result in assay [4] was inactive.
`N#Cc1cc(Br)c(O)c(Br)c1`: the outcome in [1], in [2], in assay [4], in assay [5] and in assay [6] was inactive. For the same molecule, the AC50 in [3] is 4.08 µM (active); in assay [7], 31.2 µM (active); in assay [8], 20 µM (active); in assay [9], 26.4 µM (active).
Turning to `CCCC1COC(Cn2cncn2)(c2ccc(Cl)cc2Cl)O1` (stereo not given), the outcome in assay [1], in assay [4], in [5], in [6], in [7] and in assay [8] was inactive. In assay [9], the outcome was inactive. The half-maximal activity concentration (AC50) in assay [2] was 6.44 µM (active).
In the case of `COc1ccc(C(c2ccc(OC)cc2)C(Cl)(Cl)Cl)cc1`, the AC50 in [1] is 29.7 µM (active); in [3], 20 µM (active); in assay [5], 12.2 µM (active); in assay [6] it was 20 µM (active); in assay [7], 14.9 µM (active); in [8] it was 15.3 µM (active). Moreover, the half-maximal activity concentration (AC50) in assay [9] is 25.4 µM (active). The result in assay [2] and in [4] was inactive.
In the case of `CS/C(C)=N/OC(=O)N(C)SN(C)C(=O)O/N=C(\C)SC`, the half-maximal activity concentration (AC50) is 29.9 µM (active) in assay [1]; 28.2 µM (active) in assay [3]; 32.1 µM (active) in assay [4]; 16.2 µM (active) in assay [5]; 24.3 µM (active) in assay [6]; 26.4 µM (active) in [7]. Moreover, the AC50 in assay [8] was 28.3 µM (active); in assay [9] it was 31.7 µM (active). Besides, the result in assay [2] was inactive.
As for `O=C(O)c1nc(Cl)ccc1Cl`, the result in assay [1], in [2], in [3], in [4], in assay [5] and in [6] was inactive. The outcome in [7], in [8] and in assay [9] was inactive.
For `CCc1nn(C)c(C(=O)NCc2ccc(C(C)(C)C)cc2)c1Cl`, the half-maximal activity concentration (AC50) in [1] was 29.4 µM (active); in [2], 3.97 µM (active); in assay [3], 13.4 µM (active); in [4], 20 µM (active); in assay [5], 20.8 µM (active); in [6], 19.4 µM (active). Further, the AC50 was 15.8 µM (active) in [7], 7.68 µM (active) in assay [8] and 3.99 µM (active) in [9].
As to `CC1=C(C(=O)Nc2ccccc2)SCCO1`, the outcome in assay [1], in [3], in assay [4], in assay [5], in assay [6] and in assay [7] was inactive. In addition, the outcome in assay [8] and in [9] was inactive. In [2], the AC50 is 8.8 µM (active).
On to `CCOP(=S)(OCC)SCn1c(=O)oc2cc(Cl)ccc21`, for which the AC50 in assay [1] is 25.8 µM (active); in [2] it was 13.5 µM (active); in assay [3], 11.1 µM (active); in [5], 12 µM (active); in assay [6], 13.9 µM (active); in [7], 30.4 µM (active). Besides, the result in assay [4], in assay [8] and in [9] was inactive.
In the case of `COc1nc(C)nc(NC(=O)NS(=O)(=O)c2ccccc2CCC(F)(F)F)n1`, the result in [1], in assay [2], in assay [3], in assay [4], in assay [5] and in [6] was inactive. For the same molecule, the result in assay [7], in [8] and in assay [9] was inactive.
For `COc1nc(C)nc(NC(=O)NS(=O)(=O)c2ccccc2Cl)n1`, the result in assay [1], in assay [2], in assay [3], in [4], in [5] and in assay [6] was inactive. For the same molecule, the outcome in assay [7], in assay [8] and in assay [9] was inactive.
Take `Cc1cc(Cl)ccc1OCC(=O)O`: the result in [1], in [2], in assay [3], in assay [4], in [5] and in assay [6] was inactive. Moreover, the outcome in assay [7], in assay [8] and in [9] was inactive.
With `CC(C)Oc1cc(-n2nc(C(C)(C)C)oc2=O)c(Cl)cc1Cl`, the concentration at half-maximal activity (AC50) is 30.2 µM (active) in assay [1]; 32.7 µM (active) in [3]; 35.7 µM (active) in [5]; 31.7 µM (active) in assay [6]; 28.7 µM (active) in assay [7]; 29.3 µM (active) in assay [8]. In assay [9], the AC50 was 30.7 µM (active). Further, the result in assay [2] and in [4] was inactive.

The values are drawn from PubChem BioAssay (EPA / NIEHS).
